A selection: hits, their analogues and other compounds. The true share with any hit is near 4.2%.
V-ATPase pHluor: regulators of yeast V-ATPase proton pumping, primary screen, pHLuorin cytosolic pH fluorescence; hit rate 0.37% among 350,000; response, % at 10 µM; S. cerevisiae; AID 504577, 2011; in the data active = response mostly above about 7.3%, no sharp cut-off; inactive = mostly below about 5.4%; also: actives read high
TIM10 inh: growth inhibitors of isogenic TIM10 control yeast, primary screen, counter-screen for tim10-1 yeast inhibitor project, luminescence, uHTS; S. cerevisiae TIM10 strain growth, BacTiter-Glo luminescence, 24 h; inhibition, % at 10 µM; hit rate 1.4% among 330,000;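 active = inhibition of 40% or more at the single tested concentration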;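 also: wild-type TIM10 isogenic control strain grown at permissive 25 °C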
tim23-1 inh: growth inhibitors of tim23-1 mutant yeast, primary screen, luminescence, uHTS; S. cerevisiae tim23-1 growth, BacTiter-Glo luminescence, 24 h; inhibition, % at 20 µM; hit rate 1.3% among 330,000; AID 463212, 2010;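 active = growth inhibition of the mutant yeast at or above 50%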;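 also: temperature-sensitive mutant grown at 25 °C; plate controls were DMSO-treated mutant yeast for no effect and medium wells lacking yeast for full effect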
tim10-1 inh: growth inhibitors of tim10-1 mutant yeast, primary screen, luminescence, uHTS; S. cerevisiae tim10-1 ts strain growth, BacTiter-Glo, 24 h; AID 463190, 2010; inhibition, % at 20 µM; hit rate 2.2% among 330,000;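 active = inhibition of at least 40%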;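 also: mutant grown at 25 °C; 0% = DMSO wells with yeast and 100% = wells holding no yeast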
NALP1 yeast inh: NALP1 inflammasome inhibitors in reconstituted yeast, colorimetric, S. cerevisiae, triplicate retest | inhibition, % at 10 µM | hit rate 0.61% among 280,000 | S. cerevisiae NALP1/ASC/caspase-1 growth, X-gal OD620, 72 h; in the data active = inhibition mostly above about 24%, no sharp cut-off; inactive = mostly below about 32%
NLRP3 yeast inh: NALP3 inflammasome inhibitors in reconstituted yeast, primary screen, luminescence, uHTS. hit rate 0.39% among 330,000. inhibition, % at 10 µM. Yeast reconstituted NLRP3/ASC/caspase-1, beta-gal luminescence, 24 h;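 active = inhibition of 50% or more; inactive = inhibition below 50%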;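 also: plate controls were induced DMSO wells for no effect and uninduced yeast grown without galactose for full effect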
* hit, by the source's call; nt = no result shown.

SMILES	V-ATPase pHluor	TIM10 inh	tim23-1 inh	tim10-1 inh	NALP1 yeast inh	NLRP3 yeast inh
CCn1ncc([N+](=O)[O-])c1C(=O)Nc1c(C)nn(Cc2ccc(F)cc2)c1C	-1	-2	16	16	4	17
COc1ccc(/C=C/C(=O)NCCSCc2ccco2)cc1OC	2	10	15	8	39*	10
O=C1N=C(N2CCCCC2)S/C1=C\c1ccncc1	-2	10	18	13	7	14
Cc1ccc(OCCCCNC2CCCC(C)C2C)c(C)c1 (configuration not stated)	1	-3	-59	-1	30*	37
COC(=O)c1ccccc1-c1c2ccc(=N)cc-2oc2cc(N)ccc12	454*	14	8	14	nt	18
O=C(CCC(=O)c1ccc[nH]1)c1ccc(Cl)cc1	-1	-4	-1	4	27*	9
COc1ccc(CCNC(=O)CCc2ccsc2)cc1OC	0	-11	12	8	28	18
COc1ccc(CCNC(=O)c2ccc(OCC(=O)N3CCOCC3)c(OC)c2)cc1OC	-3	1	0	-10	30*	6
O=C(NCCCn1ccnc1)C1CCN(S(=O)(=O)c2cc([N+](=O)[O-])ccc2Cl)CC1	-2	-4	4	7	nt	8
O=C(O)c1ccccc1Sc1ncnc2sc3c(c12)CCC3	0	9	6	4	7	2
O=C(Nc1ccccn1)c1ccc(Cl)s1	-4	7	8	-18	12	16
O=C(Nc1ccccc1O)c1cccc(S(=O)(=O)N2CCOCC2)c1	0	-13	15	3	29*	3
Cc1cccnc1NC(=O)CNC(=O)COc1ccccc1	-3	2	-8	-6	nt	1
CCCCNCCOCCOc1ccc(Cl)cc1Br	2	-40	-3	-32	52*	25
COCCCNCCCOc1ccc(Cl)cc1Br	-3	9	11	14	19	11
CCn1c(=O)c(C(=O)NCCc2ccccc2)c(O)c2ccccc21	-7	11	-4	-7	-3	25
Cc1cc(OCCCC(=O)N2CCCCC2)cc(C)c1Cl	-1	13	4	20	21*	41
COc1ccc(CCNCc2ccc(OCC(=O)N3CCCCC3)c(OC)c2)cc1OC	1	-8	3	2	34*	-3
CC(=O)c1c(C)[nH]c(C(=O)N2CCN(c3ncccn3)CC2)c1C	1	-10	11	-4	38*	-12
O=C1C(Cl)=C(NCCc2ccccc2)C(=O)c2ccccc21	12*	nt	nt	nt	nt	nt
c1cc2c(cc1C1CCCCC1)c1c3n2CCCNC3CCC1 (configuration not stated)	-3	9	10	-5	41*	-3
CC(C)CN(Cc1cc(=O)oc2cc3c(cc12)CCCC3)CC(C)C	-1	-13	-6	-8	4	14
O=C(O)C1=C[C@H](c2ccc(C(F)(F)F)cc2)C[C@H](OCc2ccc(CO)cc2)O1	0	15	21	19	22*	13
CC(=O)N1c2ccc(S(=O)(=O)NCC3CCC(C(=O)NC4CCCCC4)CC3)cc2CC1C (configuration not stated)	4	7	6	24	8	11
Cc1csc(=O)n1CCC(=O)OCC(=O)NNC(=O)c1ccccc1	-4	-5	-17	-27	nt	9
SMILES	V-ATPase pHluor	TIM10 inh	tim23-1 inh	tim10-1 inh	NALP1 yeast inh	NLRP3 yeast inh
O=C(NNC(=S)Nc1ccc(F)cc1)c1ccccc1OC(F)F	-3	7	8	23	-8	17
CC(C)c1ccc(NC(=O)CSc2nc3ccsc3c(=O)n2CCC(=O)O)cc1	6	2	1	-12	1	5
O=C(OCC(=O)N1CCc2ccccc21)c1c2c(nc3ccccc13)CCCC2	0	40	34	39	9	24
Cc1ccc(NC(=O)CC2NCCNC2=O)cc1 (configuration not stated)	4	8	-4	4	7	0
O=C(NCc1ccccc1)c1cccc(NC(=O)C2CCCC2)c1	0	nt	nt	nt	nt	nt
O=C(Cc1ccc(F)cc1)Nc1nnc(-c2ccc(F)cc2)o1	1	9	-14	-6	14	-6
Cc1cccc(-n2nnc(C(=O)NCc3ccccc3Cl)c2N)c1	-1	-10	9	3	27*	17
O=C(Nc1ccncc1Cl)c1ccncc1	-2	2	-12	-18	-5	0
COc1ccccc1N1CCN(/N=C/C=C/c2ccccc2[N+](=O)[O-])CC1	-1	10	34	20	-3	25
Clc1ccc(-c2nc(-c3ccccn3)no2)cc1Cl	-2	15	6	0	32*	18
Cc1cnn(C(=O)c2cc(-c3ccccn3)nc3ccc(Cl)cc23)c1	-1	2	-2	17	41*	-11
COc1ccccc1N1CCN(CCOc2c(OC)cccc2OC)CC1	12	-14	12	-3	28*	8
CCOc1ncccc1C(=O)OCC(=O)c1cccc(Br)c1	2	12	11	12	-10	21
O=C(c1ccccn1)C1CCCN(Cc2cn[nH]c2-c2cc3ccccc3o2)C1 (configuration not stated)	16*	5	-3	22	9	11
CC(=O)c1ccc(OCC(=O)NC(=O)NC2CCCCC2)cc1	1	16	25	14	15	0
Cc1nnc(NC(=O)c2c(-c3ccccc3Cl)noc2C)s1	0	4	5	-1	-3	3
COc1cccc(NC(=O)Nc2nc(SC)ns2)c1	0	-4	-4	-6	3	10
COc1ccc(NC(=O)CC2Sc3ncnn3C2=O)cc1 (configuration not stated)	0	20	16	37	95*	11
CCCCOc1ccc(NC(=O)c2cnc(C)cn2)cc1	-1	9	10	6	45*	21
O=C(Nc1ccc(C(=O)Nc2ccccc2Cl)cc1)c1cccnc1	2	3	21	24	6	22
Nc1cccc(-c2nc3ccccc3s2)c1	1	4	35	26	5	26

Bioassay records from PubChem.
